Experiments:
Assay in all cases: PBM binding z-score (relative to random genomic background probes); higher = stronger binding; sequences stand for … in GC…GCGATTGACAGCGTAGAATGAAGG
[1] = system: RARb homodimer (NR concentration 270 nM)
Summary of the method: (§1)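 Scanned fluorescence from custom Agilent 4×180K protein-binding microarrays was regression-normalized. Binding z-scores use random background probes as reference. Ligand-free nuclear receptor dimers were incubated on the arrays for 1 h and detected with antibodies against each partner (one per run).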

[2] = system: RARg:RXRa (NR concentration 270 nM, RXRa partner concentration 90 nM)
Summary of the method: as §1

[3] = system: RARg homodimer (NR concentration 270 nM)
Summary of the method: as §1

[4] = system: RXRa DBDmut IVT, anti-RXR (DBD mutation: RXRa K156A/R161A, NR concentration 90 nM)
Summary of the method: as §1

[5] = system: RXRa homodimer (NR concentration 180 nM)
Summary of the method: as §1

[6] = system: THRa:RXRa (NR concentration 90 nM, RXRa partner concentration 90 nM)
Summary of the method: as §1

[7] = system: THRa homodimer (NR concentration 90 nM)
Summary of the method: as §1

[8] = system: VDR homodimer (NR concentration 270 nM)
Summary of the method: as §1

Sequence	PBM binding z-score [1]	PBM binding z-score [2]	PBM binding z-score [3]	PBM binding z-score [4]	PBM binding z-score [5]	PBM binding z-score [6]	PBM binding z-score [7]	PBM binding z-score [8]
ATATGTAGATTAGGGTCATTCAGAAAGTAGGGAA	3.09	3.47	2.29	2.09	4.53	3.9	2.95	3.14
ATACGTAGGTTATCGGGTCATTCAGTTTGCGCAT	2.77	3.41	2.36	1.77	3.41	3.18	2.93	3.86
CGAACTAGGTGACCAGGACAGTGAAGAGGTTGGA	1.03	0.633	0.705	-0.229	0.65	1.36	0.885	-0.155
TCGAGTAGGTTACGGGGGCATTAAGGGATGAAGA	1.91	3.09	2.32	1.61	2.56	2.83	0.949	2.81
TCTTGTTGATCAAAGGTTAAGAAAGCCGAAGCCT	1.89	1.64	1.11	0.76	2.64	1.58	-0.291	0.435
ATATGTAGGTTACATCGGGGTCATTCAGGCTATG	4.16	5.65	3.14	2.56	6.42	4.32	3.16	6.17
AGAATGAGGTTAGCAAAGATCAGGGAAACGCTTG	0.446	0.938	0.899	0.105	1.23	1.8	0.173	-0.135

Source: the supplement of paper PMC6555819
